Each structure is given as a SMILES string. The whole screen tested about 310,000 compounds, of which about 11,000 (3.5%) were called active. About 8% were inconclusive and are not listed. Calls follow the shape of the dose curve; as a rule, active = well fitted inhibition curve with a large enough effect; inconclusive = small, poorly fitted or top-dose-only effect, or effect the other way; inactive = flat fitted curve, though single readings scatter. Shown is part of a subset that was picked to be rich in actives. Where a call stands in place of a potency, no number is given.
Potency is read from the fitted curve at half-maximal effect.

A short description of the experiment: VP16 counterscreen qHTS for inhibitors of ROR gamma transcriptional activity.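 Also: Gal4-VP16 expression switched on by copper sulfate through the metallothionein promoter; nearly all actives have a fitted effect of over 50% in size.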 Particulars: Drosophila S2 Gal4-VP16 UAS-luciferase, luminescence, 20 h; series mostly up to 53.6 µM. A general note: Counterscreens check selectivity or assay interference.
For the compound `CCCn1c2ccccc2c2cnn(CC(=O)NCCCN3CCCCC3CC)c(=O)c21` (stereo not given), the Potency entry was “inactive”.
In the case of `COc1ccc(NC(=O)CCCNC(=O)Cn2cnc3sc4c(c3c2=O)CCCC4)cc1OC` it was “inactive”; in that of `Cc1ccc(Nc2nc(-c3ccc(O)cc3O)cs2)nc1`, 11.2 µM (active).
The result for `CN(Cc1nc2ccccc2s1)C(=O)c1ccc(F)cc1` reads “inactive”.
In the case of `Cc1cc(=O)[nH]c(N/N=C/c2ccc3c(c2)OCCO3)n1` it was “inactive”; in that of `CC(C)c1ccc(C(=O)OC2CCOC2=O)cc1` (stereo not given), “inactive”.
`Cc1ccccc1N/C(SCc1ccc(Cl)cc1)=C(/C#N)C(N)=O`: the Potency result is “inactive”.
In the case of `O=C(Nc1ccccc1)/C(=C/c1ccc([N+](=O)[O-])cc1)NC(=O)c1ccccc1` it was “inactive”; in that of `Cc1noc(C)c1/C=N/Nc1ccc2ccccc2n1`, “inactive”; in that of `O=C(Nc1nnc(-c2ccc(Cl)cc2)o1)c1ccccc1Br`, 4.47 µM (active).
In the case of `O=C(CN(c1cc(C(F)(F)F)ccc1Cl)S(=O)(=O)c1ccccc1)NCc1cccnc1` it was “inactive”; in that of `Cc1cc(SCC(=O)c2ccccc2)nc(SCC(=O)c2ccccc2)n1`, “inactive”.
With `CC(=O)c1c(-c2ccccc2)c2ccccc2[nH]c1=O`, the Potency entry is “inactive”.
In the case of `CC(C)(COC(=O)Nc1ccccc1)COC(=O)Nc1ccccc1` it was “inactive”; in that of `Cc1cc(Cl)ccc1NC(=S)NCCCN1CCCC1=O`, “inactive”.
In the case of `COc1ccc(-c2nc(SCC(=O)N3CCCC3)n[nH]2)cc1` it was “inactive”; in that of `COCc1cc(C)n(CC(=O)NCC2CCCO2)c(=O)c1C#N` (stereo not given), “inactive”.
As to `Cc1ccc(S(=O)(=O)Nc2ccc3ncccc3c2)cc1`, the Potency is 17.8 µM (active).
The result for `C=CCOc1c(Br)cc(/C=N\n2nnnc2N)cc1OC` reads “inactive”.
As for `Clc1ccccc1-c1cc(NCCN2CCOCC2)ncn1`, the Potency entry is “inactive”.
The result for `O=C(c1ccc(Cl)cc1)N1N=C(c2ccccn2)CC1(O)C(F)(F)F` (stereo not given) reads 4.47 µM (active).
The result for `O=C(CN1C(=O)COc2ccc(Cl)cc21)Nc1ccc(N2CCOCC2)cc1` reads “inactive”.
The result for `COc1ccccc1NC(=O)N1CCCC1C(=O)NCc1cccs1` (stereo not given) reads “inactive”; that for `c1ccc(-c2noc(-c3cccs3)n2)nc1`, 12.6 µM (active); that for `O=C(O)c1ccc2c(=O)n3c(nc2c1)/C(=C/c1ccc(OC(F)F)cc1OC(F)F)CC3`, “inactive”.
Take `CCC(C(=O)OC)n1cnc2scc(-c3ccc(C)cc3)c2c1=O` (stereo not given): the Potency result is “inactive”.
The result for `O=C(CCCN1C(=O)/C(=C/c2ccccc2)SC1=S)Nc1ccc(O)cc1` reads 2 µM (active); that for `CCCn1nnnc1NCc1ccc(OC)cc1`, “inactive”.
On to `O=C1CCC(C(=O)N2CCN(c3ccccc3Cl)CC2)CN1CC1CCCCC1` (stereo not given), for which the Potency entry is “inactive”.
The result for `COc1ccc(/C=N/Nc2cc(N3CCOCC3)nc(C)n2)c(OC)c1` reads “inactive”; that for `Cc1cc2oc(=O)cc(CN(C)Cc3ccc(OC(F)F)cc3)c2cc1Cl`, “inactive”.
In the case of `CCn1c(O)c(N=NC2=NC(=O)CS2)c2cc(C)ccc21` it was 12.6 µM (active); in that of `CCOC(=O)C1CCN(C(=O)Cn2nc(C)c3c(C)n(-c4ccccc4)nc3c2=O)CC1`, “inactive”; in that of `S=C(Nc1ccc(Br)cc1)NC1CCN(Cc2ccccc2)CC1`, 15.8 µM (active).
The result for `O=C(CNC(=O)c1ccc(Br)o1)NCC1CCCO1` (stereo not given) reads “inactive”; that for `O=C(COC(=O)c1ccc(F)cc1)Nc1nc2ccc([N+](=O)[O-])cc2s1`, “inactive”.
For the compound `Cc1ccc(C(=O)CCC(=O)N(C)CC(=O)Nc2c(Cl)cccc2Cl)cc1`, the Potency entry is “inactive”.
In the case of `CCCC(C)c1nnc(NC(=O)C2CC(=O)N(c3ccc(OCC)cc3)C2)s1` (stereo not given) it was “inactive”.
The result for `CCCCNC(=O)c1cn(CC)c2cc(N3CCN(C(=O)c4ccco4)CC3)c(F)cc2c1=O` reads “inactive”; that for `Fc1ccc(/C=N/Nc2nc(-c3cccnc3)nc3ccccc23)cc1`, “inactive”.
The result for `Cc1cccc(NC(=O)c2sc(-c3ccccc3)nc2-c2ccc([N+](=O)[O-])cc2)c1` reads “inactive”; that for `O=C(Cn1ncc2c3ccccc3n(Cc3ccccc3)c2c1=O)NCCCN1CCOCC1`, “inactive”; that for `CCCC1CCC(=NNC(=S)NCCc2ccccc2)CC1` (stereo not given), 11.2 µM (active).
For `CN(Cc1ccccc1)C(=O)CSc1nc2ccccc2[nH]1`, the Potency entry was “inactive”.
Consider `Cc1cc(NC(=O)c2cnn3cccnc23)n(-c2ccccc2)n1`, for which the Potency entry was “inactive”.
The result for `COc1cc(NC(=S)NCCSc2ccc(C)cc2)cc(OC)c1` reads 6.31 µM (active); that for `CCOc1ccc2c(c1)c(=O)c(S(=O)(=O)c1ccc(C)cc1)cn2CC`, “inactive”.
In the case of `O=C(COc1ccc(Br)cc1F)NC1CCN(Cc2ccccc2)CC1` it was “inactive”; in that of `C/C(=N\NC(=S)NCc1ccccc1)c1ccc(Cl)cc1`, 0.794 µM (active).
The result for `O=c1cc(-c2ccc(O)cc2)oc2c(-c3cc(-c4cc(=O)c5c(O)cc(O)cc5o4)ccc3O)c(O)ccc12` reads “inactive”.
As to `CSc1sc(C(=O)NNC(=O)c2ccc(Cl)cc2)c2c1C=CCC2`, the Potency entry is “inactive”.
The result for `Cc1c(C(=O)NCC(c2ccco2)N2CCCC2)oc2ccc(Cl)cc12` (stereo not given) reads “inactive”; that for `Cc1onc(-c2ccccc2)c1C(=O)Nc1ccccc1C#N`, “inactive”.
The result for `COc1ccccc1-c1nc(N2CCN(C)CC2)c2ccccc2n1` reads “inactive”.
For the compound `CCCOc1cccc(C(=O)Nc2ccccc2C(=O)N2CCN(C)CC2)c1`, the Potency result was “inactive”.
The result for `FC(F)(F)c1cccc(N/N=C/c2ccccc2)c1` reads “inactive”; that for `CCOC(=O)c1c(C)[nH]c(C)c1S(=O)(=O)NCCCc1ccco1`, “inactive”.
In the case of `Cc1ccccc1NC(=S)NC(=O)Cc1ccc(Cl)cc1` it was 7.08 µM (active); in that of `COc1ccc2[nH]c3nc(SCC(=O)NC4CC4)nnc3c2c1`, “inactive”; in that of `O=C(Nc1cccc(Cl)c1Cl)c1ccccc1NC(=O)C1CC=CCC1C(=O)O` (stereo not given), “inactive”.
In the case of `Cc1cc(SCc2c(F)cccc2Cl)nc(=O)[nH]1` it was “inactive”; in that of `Cc1ccc(-c2cnc(NC(=O)CCC(=O)N(C)Cc3ccccc3)n2C)cc1`, 4.47 µM (active).
For `Cc1c(C)c(C)c(S(=O)(=O)NCCc2ccccn2)c(C)c1C`, the Potency result is “inactive”.
In the case of `C=CCn1cc(Cl)cc(C(=O)Nc2ccccc2)c1=O` it was “inactive”; in that of `COc1ccc(C(CCN2CCOCC2)c2c(OC)cc(OC)c3c2OC(=O)CC3c2ccc(OC)cc2)cc1` (stereo not given), “inactive”.

These data come from PubChem BioAssay AID2546 (National Center for Advancing Translational Sciences (NCATS), 2010).
